# TRHR PAM: qHTS for Small Molecule Agonists and Allosteric Enhancers of Human TRH Receptor: Primary Screen for Enhancers; Thyrotropin-releasing hormone receptor (Homo sapiens), P34981; TRHR cells, fluo-8 calcium fluorescence, EC20 TRH enhancement; enhancement, % at 2 µM; hit rate 0.66% among 360,000; AID 493056, 2011; in the data active = enhancement above about 30%; also: 0% is about no effect
#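 TRHR-expressing cells loaded with fluo-8 calcium dye were read kinetically (ex 480/em 530) during compound addition, then stimulated with an EC20 of TRH (10 nM final). Enhancement of the Gq-mediated intracellular calcium response was scored.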
# D1 potentiator: Potentiators of Human D1 Dopamine Receptor: qHTS | HEK293 TREx D1 cells, calcium flux, dopamine EC20 potentiation | potentiation, % at 10 µM | hit rate 0.036% among 360,000; in the data active = potentiation above about 30%; also: 0% is about no effect
# Target sequence (P21728 whole entry, looked up): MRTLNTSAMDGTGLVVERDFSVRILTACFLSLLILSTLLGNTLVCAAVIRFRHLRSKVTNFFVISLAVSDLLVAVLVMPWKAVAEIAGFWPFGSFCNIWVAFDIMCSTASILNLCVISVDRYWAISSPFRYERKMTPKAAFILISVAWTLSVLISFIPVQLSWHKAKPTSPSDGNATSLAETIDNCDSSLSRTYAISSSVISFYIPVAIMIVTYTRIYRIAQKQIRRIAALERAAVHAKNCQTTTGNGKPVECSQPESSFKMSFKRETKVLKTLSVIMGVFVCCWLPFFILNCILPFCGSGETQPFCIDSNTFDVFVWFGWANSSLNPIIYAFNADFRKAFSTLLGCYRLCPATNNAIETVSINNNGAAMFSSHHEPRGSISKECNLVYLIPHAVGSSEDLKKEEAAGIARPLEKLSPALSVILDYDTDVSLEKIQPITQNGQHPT
# D1 antagonist: Antagonist of Human D 1 Dopamine Receptor: qHTS | D(1A) dopamine receptor (Homo sapiens), P21728 | HEK293 TREx D1 cells, calcium flux, dopamine EC80; stronger effect = lower value | activity change, negative = inhibition, % at 10 µM | hit rate 3.2% among 360,000 | AID 504652, 2011; in the data active = activity change below about -30%; also: % is scaled to controls: 0 for no effect and ±100 for the full control effect
#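 Calcium flux readout: force-coupled, inducible Hek293 Trex D1 line, cells induced overnight at 30 C with tetracycline, dye-loaded 30–90 min at RT. Antagonism scored against EC80 dopamine challenge given 180 s after compound.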
# TRHR ag: qHTS for Small Molecule Agonists and Allosteric Enhancers of Human TRH Receptor: Primary Screen for Agonists. Thyrotropin-releasing hormone receptor (Homo sapiens), P34981. TRHR cells, calcium flux fluo-8, FDSS agonist mode. activation, % at 2 µM. hit rate 0.18% among 360,000. AID 493084, 2011; also: 0% is about no effect
#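 Read-out: compound-evoked intracellular calcium rise in TRHR cells, fluo-8 dye, kinetic FDSS fluorescence at 1 s/cycle following a 10-cycle baseline. Cells cultured overnight before dye loading (30 min–1.5 h, RT).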
# D1 ag: Allosteric Agonists of the Human D1 Dopamine Receptor: qHTS; activation, % at 2 µM; hit rate 1% among 360,000; D(1A) dopamine receptor (Homo sapiens), P21728; HEK293 T-REx D1 cells, calcium flux, agonist mode; also: 0% is about no effect
#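 Tetracycline-induced HEK293 TREx D1 cells, force-coupled to calcium signalling, were dye-loaded with a no-wash calcium kit. Compound was pin-added after a 10 s baseline. Fluorescence was read kinetically at 1 cycle/s for 180 s, with calcium rises flagged as agonism.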
# Starred values were filed as active, the others as inactive; . = no result shown. In the library only some 4.6% were active in any assay of this set; here they are far more common. Rule as the data show it, unless noted: active = activation above about 30%; inactive = the rest.
SMILES,TRHR PAM,D1 potentiator,D1 antagonist,TRHR ag,D1 ag
CCCN(C(=O)CCNC(=O)c1ccc(Cl)cc1)c1c(N)n(Cc2ccccc2)c(=O)[nH]c1=O,-3.6,.,-31.5*,-0.5,9.6
CC(=O)Nc1cccc(-c2nc3ccccc3[nH]2)c1,-1.1,-7.8,-4.0,-1.8,3.5
Cc1cccc(Oc2ccccc2NC(=O)CSCC(=O)Nc2cc(C)on2)c1,-10.1,-6.8,-44.1*,0.3,14.7
Cc1ccc(C2=[N+]([O-])C3(CCCCC/C3=N\O)N(O)C2(C)C)o1 (stereo not given),0.7,4.6,7.4,0.7,3.7
COc1ccc(N(CC(=O)N/N=C/c2cccnc2)S(=O)(=O)c2ccc(C)cc2)cc1OC,-3.4,-4.9,-52.2*,0.1,2.8
O=C(CCC(=O)N1CC2CCCN2c2ccccc21)NCc1ccc(Cl)cc1 (stereo not given),-6.6,-6.0,-17.0,-0.7,0.7
COc1ccc2c(c1)CC(NC(=O)Nc1ccc(Br)c(C)c1)CO2 (stereo not given),3.1,-1.4,-1.2,0.3,1.3
Cc1ccc(-c2ccc(SCC(=O)c3ccccc3)nn2)cc1,1.0,-4.5,-17.2,0.8,4.9
Cc1cccc2sc(N(CCCN(C)C)C(=O)CN3C(=O)c4ccccc4C3=O)nc12,3.7,-1.6,-8.8,0.7,33.1*
COc1ccc(NC(=O)CN2CCCN(S(=O)(=O)c3ccc(Br)cc3)CC2)c(OC)c1,-2.4,-2.9,-7.6,0.0,-0.6
COc1ccc(CNC(=O)Cn2nnc(-c3ccc(C(F)(F)F)cc3)n2)cc1,-6.0,0.3,-7.1,1.5,1.9
COc1ccc2nc(SCC(O)c3cccc(Br)c3)[nH]c2c1 (stereo not given),7.0,-1.9,-8.9,-1.9,-0.9
Cc1ccc2c(c1)nnn2C1CCN(CC(=O)Nc2ccccc2N2CCOCC2)CC1,1.0,-13.1,-30.2*,-1.1,2.7
Clc1ccc2nc3c4ccccc4cnn3c2c1,0.0,-8.8,-4.8,-1.0,0.7
Cc1cc(C)n(S(=O)(=O)c2ccccc2[N+](=O)[O-])n1,1.9,1.6,-55.7*,-0.4,5.1
Cc1ccc2c(c1)C1CN(C)CCC1N2C(=O)c1cccc(S(=O)(=O)N2CC(C)CC(C)C2)c1 (stereo not given),-6.8,-6.2,9.8,-1.8,1.7
Cc1cccc(N(C)C(=O)CSc2nc3ncccc3o2)c1,-4.7,3.1,-2.8,-0.2,2.5
CCOC(=O)CC(NC(=O)CCc1c(C)nc2c(c1C)c(=O)n(C)c(=O)n2C)c1ccc(OCC)c(OC)c1 (stereo not given),6.2,-3.9,-32.7*,-0.4,-0.2
CCCc1cc(=O)n2[nH]c(NCc3c(Cl)cccc3Cl)nc2n1,3.6,4.5,-4.5,0.1,-0.3
COC(=O)N1CCN(c2ccc(Cl)c(Cl)c2)CC1,-1.6,5.0,-5.7,0.1,12.7
CCCNC(=O)Cn1c(=O)/c(=C\c2ccc(-c3ccc([N+](=O)[O-])cc3)o2)s/c1=C\C(=O)C(C)(C)C,-20.9,-7.0,-83.4*,98.0*,283.4*
Cc1cc(C(=O)Nc2cnc3ccccc3c2)ccc1[N+](=O)[O-],3.8,0.1,-60.1*,-0.3,0.6
CC(=O)Nc1cccc(NC(=O)COc2ccccc2C)c1,5.8,-7.3,-38.7*,-0.4,6.9
COc1ccc(Cl)cc1NC(=O)CSc1nccn1Cc1ccco1,-1.7,1.1,-15.4,-0.2,0.1
CN(C)CCCN(C(=O)CCc1ccccc1)c1nc2ccc(Br)cc2s1,-1.6,-2.7,-16.0,1.2,22.5
SMILES,TRHR PAM,D1 potentiator,D1 antagonist,TRHR ag,D1 ag
Cc1ccccc1CSCc1nc2ccccc2[nH]1,-4.6,-9.4,-30.1*,-1.4,12.6
Cc1ccnc2nc(C(=O)OCCOc3ccc(Cl)cc3)nn12,3.0,-3.7,-36.7*,-0.2,7.0
CCn1cc(S(=O)(=O)c2ccccc2)c(=O)c2cc(F)c(F)cc21,43.3*,2.1,-6.8,-0.4,1.4
COc1nnc(-c2ccc(N3CCOCC3)c(NC(=O)c3ccco3)c2)c2ccccc12,13.3,-2.0,-91.6*,-0.1,0.2
CN1CCN(/N=C/c2ccc(N(c3ccccc3)c3ccccc3)cc2)CC1,15.0,1.8,24.1,0.0,5.3
O=S1(=O)CC/C(=N/Nc2ccc(C(F)(F)F)cn2)c2cc(F)ccc21,16.7,10.9,-51.6*,0.8,-0.4
Cc1cc(Cl)c(S(=O)(=O)N2CCCC2)cc1OCC(=O)NC1CCCCC1,-6.7,-1.1,-12.7,-0.4,5.1
O=C(Cc1ccccc1)Nc1sc2c(c1C(=O)Nc1ccc(Cl)cc1)CCOC2,3.5,-0.5,-1.3,-1.8,0.6
COc1cccc(OC(=O)CSc2nnc(-c3cccs3)o2)c1,-1.7,2.6,-16.8,0.6,2.2
O=C(NC1CCCCC1)c1sc(=S)n2c1[nH]c(=O)c1ccccc12,-4.1,-6.3,-18.6,3.0,28.8
CN1CCC(=C2c3ccccc3C(O)c3ccccc32)CC1 (stereo not given),18.1,-8.2,-79.3*,-1.1,19.4
O=C(COc1ccc(Cl)cc1)NCCc1csc(-c2ccc(C(F)(F)F)cc2)n1,10.7,-3.4,-35.9*,0.8,10.4
Cc1cc(C)cc(NS(=O)(=O)c2coc(C(N)=O)c2)c1,4.0,-6.2,-7.5,0.4,3.8
Cc1cc(C(=O)NCc2cc(C)n(C)n2)sc1-c1ccccc1,-0.8,-7.7,-34.3*,-0.7,5.8
O=S1(=O)N=C(N=Nc2c(O)[nH]c3ccccc23)c2ccccc21,-2.5,0.2,-33.8*,0.0,4.4
Cn1cnc(S(=O)(=O)N2CCCC(C(=O)NCc3ccccc3)C2)c1 (stereo not given),0.3,-0.8,3.1,0.1,-0.7
COc1ccccc1Nc1nc(C)c(C(=O)Nc2ccccc2)s1,7.6,-8.5,-38.4*,-1.0,2.6
Cc1ccn2c(Nc3c(C)cccc3C)c(-c3ccsc3)nc2c1,-6.3,3.0,5.1,0.1,0.5
COc1ccccc1OC(C)C(=O)N1CCC(Cc2ccccc2)CC1 (stereo not given),3.1,-6.8,-10.0,-0.5,3.3
CC1(c2ccc(OC(F)F)cc2)NC(=O)N(CC(=O)Nc2ccc(S(N)(=O)=O)cc2)C1=O (stereo not given),4.6,-0.8,-0.7,0.3,3.9
COc1cccc(N2CCN(c3ccc(N4C(=O)CCC4=O)cc3[N+](=O)[O-])CC2)c1,-6.1,-4.2,-25.0,0.0,17.0
